# From PubChem BioAssay (NCATS)
# Inconclusive results are not listed. The source made the active and inactive calls. Unless noted, calls come from the whole dose curve; as a rule, active = well fitted curve in the direction sought with a large enough effect; inconclusive = small, poorly fitted or top-dose-only effect, or another doubt; inactive = no such curve, though single readings can be large; an effect the other way counts as inactive or inconclusive.
# Assays:
# [1] = qHTS for Inhibitors of the Functional Ribonucleoprotein Complex (vRNP) of Lassa (LASV) Arenavirus: LASV Primary Screen - GLuc reporter signal (AID 1347082; calls by dose curve; tested in HEK293 reporter line; note: nearly all actives have a fitted effect of over 60% in size; note: potency is the fitted concentration of half-maximal effect)
# [2] = biological target: Nucleoprotein (Lymphocytic choriomeningitis virus (strain Armstrong)) (UniProt P09992); assay: qHTS for Inhibitors of the Functional Ribonucleoprotein Complex (vRNP) of Lymphocytic Choriomeningitis Arenaviruses (LCMV): LCMV Primary Screen - GLuc reporter signal (AID 1347086; calls by dose curve; note: nearly all actives have a fitted effect of over 70% in size; note: potency is the fitted concentration of half-maximal effect)
# Sequence of Nucleoprotein (Lymphocytic choriomeningitis virus (strain Armstrong)) (P09992 whole entry, looked up): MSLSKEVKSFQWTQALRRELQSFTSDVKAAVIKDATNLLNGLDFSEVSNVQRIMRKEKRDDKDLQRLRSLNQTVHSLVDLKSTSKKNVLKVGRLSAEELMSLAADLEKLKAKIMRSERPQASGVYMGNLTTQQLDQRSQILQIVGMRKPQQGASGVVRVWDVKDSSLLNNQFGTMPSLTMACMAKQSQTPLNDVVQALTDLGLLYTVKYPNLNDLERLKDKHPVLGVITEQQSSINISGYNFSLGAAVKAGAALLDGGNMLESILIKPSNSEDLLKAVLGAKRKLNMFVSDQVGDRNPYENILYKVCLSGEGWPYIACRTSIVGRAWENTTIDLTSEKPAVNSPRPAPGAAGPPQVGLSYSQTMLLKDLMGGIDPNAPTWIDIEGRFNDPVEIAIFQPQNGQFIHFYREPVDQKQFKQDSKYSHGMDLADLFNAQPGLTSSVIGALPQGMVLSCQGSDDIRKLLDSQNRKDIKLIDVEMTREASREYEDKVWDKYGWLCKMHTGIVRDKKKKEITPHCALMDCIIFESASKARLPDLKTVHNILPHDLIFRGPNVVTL
# [3] = qHTS for Inhibitors of the Functional Ribonucleoprotein Complex (vRNP) of Lassa (LASV) Arenavirus: Viability assay - alamar blue signal for LASV Primary Screen (AID 1347083; calls by dose curve; tested in HEK293 reporter line; note: nearly all actives have a fitted effect of over 80% in size; note: potency is the fitted concentration of half-maximal effect)
# [4] = qHTS for Inhibitors of the Functional Ribonucleoprotein Complex (vRNP) of Lymphocytic Choriomeningitis Arenaviruses (LCMV): Viability assay - alamar blue signal for LCMV Primary Screen (AID 1347085; calls by dose curve; tested in HEK293 reporter line; note: nearly all actives have a fitted effect of over 80% in size; note: potency is the fitted concentration of half-maximal effect)
# [5] = qHTS of pediatric cancer cell lines to identify multiple opportunities for drug repurposing: Primary screen for TC32 cells (AID 1347089); note: nearly all actives have a fitted effect of over 60% in size
# How it was run: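 Measured quantity: luminescence from CellTiter-Glo, reflecting metabolically active TC32 cells following 48 h of compound. Curves came straight from multi-point titrations, with 8 or 11 points in primary and 11 in confirmatory screening.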
# [6] = qHTS of pediatric cancer cell lines to identify multiple opportunities for drug repurposing: Primary screen for SJ-GBM2 cells (AID 1347091); note: potency is the fitted concentration of half-maximal effect
# How it was run: (§1)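 Cell viability, CellTiter-Glo luminescence; 500-1,000 cells/well, 8- or 11-point titration, 48 h compound exposure at 37 degrees C, 5% CO2. Controls: DMSO neutral, bortezomib 2.3 µM final as positive.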
# [7] = qHTS of pediatric cancer cell lines to identify multiple opportunities for drug repurposing: Primary screen for A673 cells (AID 1347092); note: potency is the fitted concentration of half-maximal effect; nearly all actives have a fitted effect of over 45% in size
# How it was run: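 Cells are plated, rested 5 h, dosed by pintool, incubated 48 h, then lysed with CellTiter-Glo and read by luminescence. DMSO is the neutral control; bortezomib at 2.3 uM final is the positive control.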
# [8] = qHTS of pediatric cancer cell lines to identify multiple opportunities for drug repurposing: Primary screen for SK-N-MC cells (AID 1347093); note: potency is the fitted concentration of half-maximal effect
# How it was run: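 Metabolically active cells were quantified by ATP-dependent luminescence (CellTiter-Glo, 15 min at room temperature) following 48 h treatment. Cells had been plated at 500-1,000 per well and settled for 5 h beforehand.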
# [9] = qHTS of pediatric cancer cell lines to identify multiple opportunities for drug repurposing: Primary screen for NB-EBc1 cells (AID 1347095); note: potency is the fitted concentration of half-maximal effect
# How it was run: (§2)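 Luminescence from CellTiter-Glo served as readout of metabolically active cells after 48 h compound exposure. Titrations: MIPE 11-point, from 0.78 nM; NPC 8-point, from 0.59 nM (final). Concentration-response curves came straight from the primary screen.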
# [10] = qHTS of pediatric cancer cell lines to identify multiple opportunities for drug repurposing: Primary screen for U-2 OS cells (AID 1347096); note: nearly all actives have a fitted effect of over 50% in size
# How it was run: (§3)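 Cells (500-1,000/well) rested 5 h, then received compounds for 48 h; metabolically active cells were measured by CellTiter-Glo luminescence. Final concentrations spanned up to 46 µM (MIPE, 11-point) or 0.59 nM-46 µM (NPC, 8-point) in primary screens, 11-point in follow-ups.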
# [11] = qHTS of pediatric cancer cell lines to identify multiple opportunities for drug repurposing: Primary screen for LAN-5 cells (AID 1347100); note: potency is the fitted concentration of half-maximal effect
# How it was run: as §3
# [12] = qHTS of pediatric cancer cell lines to identify multiple opportunities for drug repurposing: Primary screen for DAOY cells (AID 1347090); note: series mostly up to about 46 µM; nearly all actives have a fitted effect of over 55% in size
# How it was run: as §1
# [13] = qHTS of pediatric cancer cell lines to identify multiple opportunities for drug repurposing: Primary screen for BT-37 cells (AID 1347094); note: potency is the fitted concentration of half-maximal effect
# How it was run: as §2
# [14] = qHTS of pediatric cancer cell lines to identify multiple opportunities for drug repurposing: Primary screen for Saos-2 cells (AID 1347097); note: potency is the fitted concentration of half-maximal effect; nearly all actives have a fitted effect of over 40% in size
# How it was run: as §2
# [15] = qHTS of pediatric cancer cell lines to identify multiple opportunities for drug repurposing: Primary screen for NB1643 cells (AID 1347099); note: potency is the fitted concentration of half-maximal effect; nearly all actives have a fitted effect of over 50% in size
# How it was run: as §2
compound,measurement,setting,value
N#Cc1ccc(COC[C@H]2O[C@@H](n3c(NCc4ccc(Cl)c(Cl)c4)nc4c(N)ncnc43)[C@@H](O)[C@@H]2O)cc1,Potency,[1],inactive
same,Potency,[2],inactive
CC(C)[C@H](C(=O)Nc1ccc(C(=O)NO)cc1)c1ccccc1,Potency,[3],5.44 µM (active)
same,Potency,[4],6.85 µM (active)
Nc1ccccc1NC(=O)c1ccc(CNC(=O)OCc2cccnc2)cc1,Potency,[3],12.2 µM (active)
Cc1cc(-c2ccc(CC(=O)Nc3ccc(-c4cccnc4)cc3)cc2)ccn1,Potency,[3],19.3 µM (active)
Cc1ccc(C(=O)N(CCCN)[C@@H](c2nc3cc(Cl)ccc3c(=O)n2Cc2ccccc2)C(C)C)cc1,Potency,[3],inactive
CCc1cncnc1N1CCN(Cc2nc3ccc(C(F)(F)F)cc3[nH]2)CC1,Potency,[3],inactive
same,Potency,[4],inactive
CCn1c(-c2nonc2N)nc2c(C#CC(C)(C)O)ncc(OC[C@H]3CCCNC3)c21,Potency,[3],0.0611 µM (active)
same,Potency,[4],0.153 µM (active)
COc1cc2c(Oc3ccc(NC(=O)C4(C(=O)Nc5ccc(F)cc5)CC4)cc3F)ccnc2cc1OCCCN1CCOCC1,Potency,[3],21.7 µM (active)
same,Potency,[4],21.7 µM (active)
CCCCc1nc2cc(C=CC(=O)NO)ccc2n1CCN(CC)CC,Potency,[3],6.85 µM (active)
same,Potency,[4],7.69 µM (active)
Fc1cc(-c2cccc3ncc(-c4cnn(C5CCNCC5)c4)nc23)cc(F)c1CN1CCOCC1,Potency,[1],24.3 µM (active)
same,Potency,[2],inactive
O=C1C(Cl)=C(NCCN2CCOCC2)C(=O)c2ncccc21,Potency,[3],34.3 µM (active)
Nc1nc(Nc2ccc(S(N)(=O)=O)cc2)nn1C(=O)c1c(F)cccc1F,Potency,[3],24.3 µM (active)
Cc1cc(Nc2cc(N3CCN(C)CC3)nc(Sc3ccc(NC(=O)C4CC4)cc3)n2)n[nH]1,Potency,[3],19.3 µM (active)
same,Potency,[4],38.5 µM (active)
CC(C)(C)OC(=O)Nc1ccc(-c2cc(C(=O)NCCCCCCC(=O)NO)no2)cc1,Potency,[3],17.2 µM (active)
same,Potency,[4],19.3 µM (active)
COc1ccc(N(C(=O)Oc2c(C)cccc2C)c2ccnc(Nc3ccc(N4CCN(C)CC4)cc3)n2)c(OC)c1,Potency,[1],inactive
same,Potency,[2],inactive
same,Potency,[5],inactive
same,Potency,[6],8.33 µM (active)
same,Potency,[7],0.935 µM (active)
same,Potency,[8],1.32 µM (active)
same,Potency,[9],8.33 µM (active)
same,Potency,[10],inactive
same,Potency,[11],1.48 µM (active)
Cn1c(=O)c(F)c(Nc2ccc(I)cc2F)c2c(=O)n(C[C@@H](O)CO)cnc21,Potency,[3],4.85 µM (active)
COc1c(Cl)cc2c([nH]c3cnccc32)c1NC(=O)c1cccnc1C,Potency,[1],inactive
same,Potency,[2],inactive
CN1CCN(c2ccc3nc(-c4c(N)c5c(F)cccc5[nH]c4=O)[nH]c3c2)CC1,Potency,[3],2.17 µM (active)
CC[C@H](Nc1ncnc2nc[nH]c12)c1nc2cccc(F)c2c(=O)n1-c1ccccc1,Potency,[3],24.3 µM (active)
Cc1ccc(C(=O)Nc2ccc(CN3CCN(C)CC3)c(C(F)(F)F)c2)cc1C#Cc1cnc2cccnn12,Potency,[3],1.22 µM (active)
same,Potency,[4],3.43 µM (active)
CC(C)c1ccc(Cn2ccc3c4c(N)nc(NC5CC5)nc4ccc32)cc1,Potency,[3],7.69 µM (active)
same,Potency,[4],7.69 µM (active)
O=C(c1ccc(Nc2nccc(-c3cc4ccccc4s3)n2)cc1)N1CCC(N2CCCC2)CC1,Potency,[3],21.7 µM (active)
CCCS(=O)(=O)Nc1ccc(F)c(C(=O)c2c[nH]c3ncc(Cl)cc23)c1F,Potency,[3],12.2 µM (active)
same,Potency,[4],2.73 µM (active)
CCN(CC)c1ccc(C(=C2C=CC(=[N+](CC)CC)C=C2)c2cc(S(=O)(=O)O)ccc2S(=O)(=O)[O-])cc1,Potency,[1],inactive
same,Potency,[2],inactive
C#Cc1cccc(Nc2ncnc3cc(OC)c(OCCCCCCC(=O)NO)cc23)c1,Potency,[3],3.43 µM (active)
Cc1[nH]c2ccccc2c1CCNCc1ccc(C=CC(=O)NO)cc1,Potency,[3],0.863 µM (active)
same,Potency,[4],0.863 µM (active)
O=c1[nH]nc(Sc2ncc([N+](=O)[O-])s2)n1-c1ccc2c(c1)OCCO2,Potency,[1],inactive
same,Potency,[2],inactive
C[C@]1(CO)CN(c2cc(C(=O)Nc3ccc4c(c3)-c3c(c(C(N)=O)nn3-c3ccc(F)cc3)CC4)c(Cl)cn2)C[C@@]1(C)CO,Potency,[3],1.72 µM (active)
same,Potency,[4],1.37 µM (active)
Nc1ccc(C(=O)c2cc3c(ccc4ccccc43)[nH]2)cc1,Potency,[3],17.2 µM (active)
COc1cc(=C2C=c3ccccc3=N2)[nH]c1=Cc1[nH]c(C)cc1C,Potency,[3],21.7 µM (active)
same,Potency,[4],21.7 µM (active)
CN1CCC(CNc2ccc3ncc(-c4cccc(OC(F)(F)F)c4)n3n2)CC1,Potency,[3],17.2 µM (active)
N=c1c2c(-c3ccccc3)c(-c3ccccc3)n(Cc3ccccc3)c2ncn1C1CCC(O)CC1 (centres undefined),Potency,[3],1.09 µM (active)
same,Potency,[4],0.544 µM (active)
same,Potency,[2],1.72 µM (active)
same,Potency,[12],inactive
same,Potency,[6],18.7 µM (active)
same,Potency,[7],18.7 µM (active)
same,Potency,[8],16.6 µM (active)
same,Potency,[13],0.968 µM (active)
same,Potency,[9],0.59 µM (active)
same,Potency,[14],23.5 µM (active)
same,Potency,[15],4.69 µM (active)
same,Potency,[11],1.05 µM (active)
